# Screens deposited in PubChem BioAssay by National Center for Advancing Translational Sciences (NCATS).
# PLK1 PBD block: qHTS for Inhibitors of PLK1-PDB (polo-like kinase 1 - polo-box domain): Primary Screen; actives 2.8% (n = 360,000); Potency, µM, most hits filed as inhibitors; Plk1 PBD binding of FITC phosphopeptide, fluorescence polarization; note: series mostly up to about 57 µM; nearly all actives have a fitted effect of over 65% in size
# Target sequence (P53350 whole entry, looked up, the tested form may be a part): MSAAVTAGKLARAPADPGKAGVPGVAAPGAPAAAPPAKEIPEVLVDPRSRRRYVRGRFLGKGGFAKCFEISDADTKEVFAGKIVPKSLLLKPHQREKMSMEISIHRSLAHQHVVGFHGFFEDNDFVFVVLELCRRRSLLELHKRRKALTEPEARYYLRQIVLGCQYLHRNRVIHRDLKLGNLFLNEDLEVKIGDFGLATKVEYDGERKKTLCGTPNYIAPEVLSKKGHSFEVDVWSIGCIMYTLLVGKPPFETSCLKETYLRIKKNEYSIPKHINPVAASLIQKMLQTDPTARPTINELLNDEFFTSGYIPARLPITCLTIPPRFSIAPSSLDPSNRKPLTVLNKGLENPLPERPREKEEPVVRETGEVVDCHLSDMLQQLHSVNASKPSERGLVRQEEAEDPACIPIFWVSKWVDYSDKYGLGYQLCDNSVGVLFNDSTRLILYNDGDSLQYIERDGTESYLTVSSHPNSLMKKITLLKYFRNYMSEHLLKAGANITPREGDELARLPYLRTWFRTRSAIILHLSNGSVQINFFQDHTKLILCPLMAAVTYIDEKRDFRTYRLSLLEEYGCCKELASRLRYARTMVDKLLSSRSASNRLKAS
# VDR inh: Inhibitors of the vitamin D receptor (VDR): qHTS; Potency, µM, actives largely listed as inhibitors; VDR-SRC2-3 peptide fluorescence polarization, 2 h; actives 0.93% (n = 400,000); AID 504847, 2011
#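 The screen uses fluorescence polarization to detect compounds that interfere with recruitment of the SRC2-3 coactivator peptide to VDR; plates are read after 2 h at room temperature.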
# BRCA1 expr up: qHTS Assay to Identify Small Molecule Activators of BRCA1 Expression; MCF7-BRCA1-FFLuc reporter, luminescence, 48 h; response scale: scaled: vehicle 0%, 10 µM genistein 100%; Potency, µM (top dose mostly 46.1 µM), usual class: activators; AID 624202, 2012; actives 1.1% (n = 380,000); note: nearly all actives have a fitted effect of over 80% in size
#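 Quantitative HTS in MCF7 cells stably reporting BRCA1 expression via firefly luciferase. Compound treatment lasts 48 h at 37 °C in phenol-red free MEM. Activation is expressed relative to genistein at 10 microM and DMSO.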
# Tb PFK inh: qHTS Assay to Find Inhibitors of T. brucei phosphofructokinase. ATP-dependent 6-phosphofructokinase (Trypanosoma brucei brucei), O15648. T. brucei PFK, ADP-Glo luminescence. Potency, µM (series often up to 57.5 µM), actives largely listed as inhibitors. actives 0.17% (n = 330,000); note: nearly all actives have a fitted effect of over 60% in size
#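 In TEA buffer at pH 8.0 with 5 mM MgCl2, enzyme (1.25 nM) converted F6P (0.5 mM) and ATP (0.1 mM) for 45 min at room temperature. ADP product was read by luciferase luminescence.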
# VDR inh confirm: qHTS for Inhibitors of the vitamin D receptor (VDR): Hit Validation in Primary Screen. AID 602199, 2012. shares compounds with VDR inh. Potency, µM, usual class: inhibitors. actives 89% (n = 840). VDR-coactivator inhibition assay, qHTS confirmation
# VDR FP: qHTS for Inhibitors of the vitamin D receptor (VDR): Hit Validation using a Fluorescein Assay | actives 48% (n = 840) | Potency, µM (top dose mostly 57.1 µM), usual class: inhibitors | shares compounds with VDR inh | VDR-coactivator binding, fluorescein fluorescence polarization | AID 602200, 2012
# VDR bla reporter: qHTS for Inhibitors of the vitamin D receptor (VDR): Hit Validation using a Beta-Lactamase Assay | shares compounds with VDR inh | Potency, µM (titrated, usually from 46.1 µM), most hits filed as inhibitors | actives 23% (n = 840) | VDR beta-lactamase reporter cells, FRET ratio; cells co-treated with VDR agonist LG190178 | AID 602202, 2012
# VDR cytotox: qHTS for Inhibitors of the vitamin D receptor (VDR): Hit Validation using a Cytotoxicity Assay; shares compounds with VDR inh; cytotoxicity counter-screen, cell viability, qHTS; Potency, µM (doses to about 48.3 µM), most hits filed as cytotoxic; actives 18% (n = 840); note: nearly all actives have a fitted effect of over 75% in size
# Numbers stand for hits; . = inactive; ? = inconclusive; / = no result shown. Most compounds without a hit are left out; they make up all but 3.9% or so of the library. Calls come from the whole dose curve; as a rule, active = well fitted curve in the direction sought with a large enough effect; inconclusive = small, poorly fitted or top-dose-only effect, or another doubt; inactive = no such curve, though single readings can be large; an effect the other way counts as inactive or inconclusive.
SMILES,PLK1 PBD block,VDR inh,BRCA1 expr up,Tb PFK inh,VDR inh confirm,VDR FP,VDR bla reporter,VDR cytotox
CC(=O)Nc1cccc(C(=O)/C=C/c2ccc(C)cc2)c1,.,25.1µM,.,.,21.2,?,?,?
CN(C)c1ccc(C=Nc2ccc(N(C)C)cc2)cc1,.,?,.,.,10,?,.,.
COC(=O)c1ccc(NC(=O)c2nc(S(=O)(=O)Cc3cccc(C)c3)ncc2Cl)cc1,?,20µM,.,.,5.97,?,14.6µM,11.6µM
NC(=O)c1c(N)sc2c1CCC2,?,.,.,.,/,/,/,/
CCc1ccc(-n2c(=O)c3c4c(sc3n(Cc3ccccc3C#N)c2=O)CCCC4)cc1,/,.,/,/,/,/,/,/
C/C=C/Cn1c(SCCCc2ccccc2)nc2c1c(=O)[nH]c(=O)n2C,.,.,.,.,/,/,/,/
CC(C)Oc1ccc(C(=O)/C=C2/C(=O)Nc3ccccc32)cc1,?,28µM,.,.,15,10µM,.,?
COc1ccc(/C=C2\COc3ccccc3C2=O)cc1OC,26.7µM,?,.,.,22.4,15.8µM,?,?
Cc1nc(NC(=O)CSc2nnc(C3CC3)n2C)sc1C,.,.,.,.,/,/,/,/
NS(=O)(=O)c1ccc(NC(=O)c2nc(S(=O)(=O)Cc3ccccc3F)ncc2Cl)cc1,/,/,.,/,5,3.5µM,?,.
O=C(O)CCNc1ccc(NCCC(=O)O)c2c1C(=O)c1ccccc1C2=O,?,7.08µM,.,?,7.52,.,.,?
COC(=O)CSC1=NS(=O)(=O)c2ccccc21,3µM,32µM,.,.,8.4,?,.,.
CCOc1ccc(C(=O)Nc2ccc(OCc3cc(=O)n4cccc(C)c4n3)cc2)cc1,/,.,/,/,/,/,/,/
[O-]/[N+](=C\c1ccccc1)c1ccc(Br)cc1,15µM,25µM,.,.,3.8,?,.,.
CCCCN(Cc1cc2cc(OC)ccc2[nH]c1=O)C(=O)c1ccccn1,?,.,.,.,/,/,/,/
CCCCN1C(=O)CC2CCOC21C (centres undefined),.,/,.,/,/,/,/,/
Cc1ccc(NC(=O)c2nc(S(=O)(=O)Cc3ccccc3F)ncc2Cl)cc1,/,/,.,/,1.6,1.4µM,16µM,?
Cc1ccc(NC(=O)c2nc(S(=O)(=O)Cc3ccccc3F)ncc2Cl)cc1C,/,/,.,/,3.2,3.2µM,9.2µM,15µM
FC(F)(F)c1cccc(Sc2nc(-c3ccccc3)nnc2C(F)(F)F)c1,.,31.6µM,.,.,15,?,?,?
Cc1ccccc1NC(=O)CN1C(=O)S/C(=C\c2cccn2-c2cccc(C(=O)O)c2)C1=O,?,.,.,.,/,/,/,/
CC(C)N(C(=O)COC(=O)c1ccc(Cl)c(S(N)(=O)=O)c1)C(C)C,.,?,.,.,/,/,/,/
Cc1ccc2onc(CC(=O)N3CCN(c4cccc(C)c4C)CC3)c2c1,/,.,/,/,/,/,/,/
COc1ccccc1NC(c1cccnc1)c1ccc2cccnc2c1O (centres undefined),2.99µM,50.1µM,.,?,9.47,?,.,.
COc1cc(OC)c(/C=C/c2nccc3ccccc23)c(OC)c1,/,/,.,/,8.9,1.6µM,21µM,?
CCOc1cc(/C=C2\COc3ccccc3C2=O)cc(Br)c1OCC(=O)N(C)C,.,20µM,.,.,5.97,?,?,18.4µM
SMILES,PLK1 PBD block,VDR inh,BRCA1 expr up,Tb PFK inh,VDR inh confirm,VDR FP,VDR bla reporter,VDR cytotox
CC(=O)NC(c1ccc(F)c(F)c1)c1nc(-c2cnn(C)c2)cs1 (centres undefined),.,/,.,/,/,/,/,/
CC(C)COc1cccc(C(=O)Nc2ccc(-c3nc4ncccc4o3)cc2)c1,/,.,/,/,/,/,/,/
COc1ccc(CNC(=O)Nc2ccc(OC)cc2)cc1,.,.,.,.,/,/,/,/
COCCCn1c(SCC(=O)NC2CCCC2)nnc1-c1ccncc1,.,?,.,.,/,/,/,/
Cc1ccc(-c2nc(SCC(=O)N3CCc4ccccc43)c3c(=O)n(C)c(=O)n(C)c3n2)cc1,/,.,/,/,/,/,/,/
CCOC(=O)c1sc(NC(=O)c2ccncc2)c(C#N)c1C,3.8µM,45µM,.,.,3.8,?,.,?
CN(C)S(=O)(=O)c1ccc(C(=O)NC(=O)CSc2ccccc2)cc1,.,.,.,.,/,/,/,/
Cc1nc2cnc(OCc3ccccc3)nc2n(CCc2ccccc2)c1=O,/,.,/,/,/,/,/,/
Cc1ccc(NC(=O)CC(NCCN2CCOCC2)C(=O)O)cc1Cl (centres undefined),.,.,.,.,/,/,/,/
O=S(=O)(/N=C(/Sc1ccccc1)c1ccccc1)c1ccc(Cl)cc1,/,50µM,.,/,7.1,16µM,.,?
COc1ccccc1CNC(=O)COc1ccccc1OC,.,.,.,.,/,/,/,/
C[C@@H]1CN([C@@H](C)CO)C(=O)CCCn2nncc2CO[C@@H]1CN(C)C(=O)Cc1ccccc1,.,/,.,/,/,/,/,/
Cc1ccccc1CS(=O)(=O)c1nnc([C@H](CC(C)C)NC(=O)OC(C)(C)C)o1,8.9µM,20µM,.,.,11,7.1µM,?,?
CCOC(=O)c1cc(C(=O)OCC)c(=O)[nH]c1C,.,.,.,.,/,/,/,/
Cc1ccnc(NC(c2cc(C)ccc2O)c2ccc3cccnc3c2O)c1 (centres undefined),/,15.8µM,/,/,12.6,11.2µM,?,.
COc1ccc(C(=O)N(Cc2ccco2)Cc2ccco2)cc1,/,.,/,/,/,/,/,/
C=CCn1c(SCC(=O)Nc2ccc(O)cc2)nc2sc(C)c(C)c2c1=O,?,.,.,/,/,/,/,/
O=C(CSc1ccc([N+](=O)[O-])cc1)Nc1cccc(S(=O)(=O)Nc2ccccc2F)c1,9.47µM,79.4µM,.,?,18.9,22.4µM,.,.
